# From PubChem BioAssay AID686979 (National Center for Advancing Translational Sciences (NCATS), 2013)
# In all, about 420,000 compounds went through this assay and about 50,000 (12%) were called active. About 26% were inconclusive and are not listed. Only a selection was taken, and actives are over-represented in it overall. Unmarked numbers belong to inactive results. Calls come from the whole dose curve; as a rule, active = well fitted inhibition curve with a large enough effect; inconclusive = small, poorly fitted or top-dose-only effect; inactive = flat fitted curve, though single readings scatter.
# Experiment: qHTS for Inhibitors of human tyrosyl-DNA phosphodiesterase 1 (TDP1): qHTS in cells in presence of CPT; note: nearly all actives have a fitted effect of over 55% in size
# Settings: chicken DT40 Tdp1-/-;hTDP1 cells + 20 nM CPT, ATP luminescence, 48 h; series mostly up to 46.2 µM; activity change, negative = growth inhibition: at the top concentration
# How it was run: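 Cell growth measured by CellTiter-Glo luminescence after a minimum 48 h, 37 C compound exposure with 20 nM CPT in Tdp1-knockout DT40 cells stably expressing hTDP1, seeded 400/well; qHTS titration format.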
# % is set by controls: 0 for no effect and ±100 for the full control effect; potency is the fitted concentration of half-maximal effect.
SMILES,"activity change, negative = growth inhibition",Potency
O=C(c1cccnc1NCc1ccccc1)N1CCOCC1,-0.352%,
OCc1ccc(OCCCOc2cccc3cccnc23)cc1,-17.3%,
COc1cc(CC(=O)Nc2nc(-c3ccc(F)c(F)c3)cs2)cc(OC)c1OC,,7.31 µM (active)
Cc1ccc(Cl)cc1NC(=O)CCC(=O)N1CC(C)Sc2ccccc21 (centres undefined),,23.1 µM (active)
CCN(CC(=O)NCc1cccs1)C(=O)c1cccc(S(=O)(=O)Nc2ccccc2OC)c1,-1.36%,
O=C(C[C@H]1C(=O)N(c2ccc(F)c(F)c2)C[C@@H]1Cc1ccccc1)Nc1ccccc1,,11.2 µM (active)
Clc1ccc(-c2cccc3nccn23)cc1,-7.35%,
COc1cc(NC(=O)C2CC(c3ccccc3O)=NO2)c(OC)cc1Cl (centres undefined),22.2%,
O=C(Nc1nc(-c2cccnc2)cs1)c1ccccc1F,16.5%,
Cc1ccc(OCCNC(=O)CCNS(=O)(=O)c2ccc(Br)cc2)cc1,-29.3%,
CCCCCCNC(=O)O[C@H]1CN(C(=O)OC(C)C)N(C(=O)OC(C)C)[C@@H]2CN(S(=O)(=O)c3ccc(C)cc3)C[C@]12O,,18.4 µM (active)
COc1ccc(S(=O)(=O)N2CCCCC2)cc1Br,0.0514%,
Cn1cnnc1Sc1ccc(S(C)(=O)=O)cc1[N+](=O)[O-],0.347%,
Oc1ccc(/C=N/Nc2ccc(C(F)(F)F)cn2)cc1O,,2.91 µM (active)
CCNC(=O)CC1C(=O)N(c2ccc(F)cc2)C(=O)N1Cc1ccc(C)cc1 (centres undefined),,inactive
Cc1cc(C)cc(NC(=O)CCN2C(=O)c3ccccc3C2=O)c1,-4.76%,
CC1CCCC(N2CCN(C(=O)c3ccc(F)cc3)CC2)C1 (centres undefined),3%,
COC(=O)c1cccc(N2C(=O)C3C4C=CC(CC4)C3C2=O)c1 (centres undefined),5.7%,
Cc1cc(C)cc(NC(=O)C(OC(=O)c2ccc(O)cc2)c2ccccc2)c1 (centres undefined),-20.1%,
Cc1cccc(C(=O)OCC(=O)NCC(C)C)c1O,14.8%,
COCCn1c(=O)[nH]c2cc(C(=O)NCc3cccnc3)ccc2c1=O,7.55%,
O=C1N(Cc2ccccc2)c2ccc(Cl)cc2C1(O)c1c[nH]c2ccccc12 (centres undefined),,23.1 µM (active)
Cc1ccc(-c2noc(CSc3nnc(-c4ccc(Cl)cc4)n3C)n2)cc1,,18.4 µM (active)
COCC(=O)Nc1cc(C(=O)N2CCCC(c3ccccc3)CC2)c2c(c1)nc(-c1ccncc1)n2C (centres undefined),6.88% [at 9.04 µM],
COc1ccc(-c2oc3ncnc(NCCCO)c3c2-c2ccc(OC)cc2)cc1,,20.6 µM (active)

SMILES,"activity change, negative = growth inhibition",Potency
COc1ccc(-c2[nH]c3c(c2-c2c(-n4cccc4)n(C)c(=O)n(C)c2=O)c(=O)n(C)c(=O)n3C)cc1,-19.5%,
c1csc(-c2nnc(COc3ccc4c(c3)OCO4)o2)c1,11.7%,
N#Cc1ccccc1CN1C(=O)S/C(=C/c2cccn2-c2cccc(C(=O)O)c2)C1=O,-7.91%,
COc1ccccc1OCc1ccc(C(=O)N2CCN(C)CC2)o1,7.63%,
CCNC(=O)C1CCCN(C(=O)c2cc(F)ccc2C)CC1 (centres undefined),-17.5%,
CC(=O)c1cnc(SCC(=O)O)nc1C,5.08%,
CSCCC(NC(=O)c1ccc(Cl)cc1Cl)C(=O)NNC(=O)c1csc(N2CCOCC2)n1 (centres undefined),4.89%,
CN1CCC(N(C)C(=O)c2ccc(Cl)c(S(=O)(=O)Nc3ccc(Cl)cc3)c2)CC1,-15%,
COc1ccc(-n2c(CNC(=O)c3cc(C(F)(F)F)ccc3Cl)nnc2SC)cc1,21.6%,
COC(=O)c1ccc(NC(=O)CSc2nncn2-c2cccnc2)cc1,-9.04%,
CC(=O)Cn1cnc2c(cnn2-c2ccccc2)c1=O,6.92%,
Cc1cccnc1NC(=O)c1cccc(S(=O)(=O)N2CCN(c3ccc(F)cc3)CC2)c1,,18.4 µM (active)
Cc1ccc2oc(C(=O)N3CCN(C)C[C@@H]3C(C)C)c(C)c2c1,-28%,
O=C(c1ccc(Br)o1)N1CCN(CCOc2ccccc2)CC1,,inactive
C[C@H](NC(=O)c1nc[nH]c1C(=O)NCC(=O)OC(C)(C)C)C(=O)OCc1ccccc1,-15.4%,
Cc1ccc(NC(=O)CCC(=O)c2ccc(Br)cc2)cc1,1.81%,
Cc1ccc(S(=O)(=O)CCC(=O)OCC(=O)N(C)C2CCS(=O)(=O)C2)cc1 (centres undefined),-1.21%,
Cc1ccc(-n2c(SCC(=O)Nc3ncc(Cl)cc3Cl)nc3ccccc32)cc1,,14.6 µM (active)
CC(C)CCN(C(=O)c1csnn1)C(C(=O)NC1CCCC1)c1ccccc1 (centres undefined),-9.08%,
COc1ccc(C2=NOC(COC(=O)c3ccc4ccccc4n3)C2)cc1 (centres undefined),-5.82%,
CCn1cc(C(=O)NCC(=O)NC(C)(C)CO)c(=O)c2cc3c(cc21)OCO3,14.7%,
COc1ccc(S(=O)(=O)N2CCN(CC(=O)N3CCOCC3)CC2)cc1OC,0.861%,
Cc1cccc(NC(=O)NC(=S)NC(=O)c2ccccc2)c1,,8.2 µM (active)
COc1ccccc1-c1nc(C#N)c(N2CCC(C(N)=O)CC2)o1,-18.9%,
